Drawing on PubChem BioAssay (NCATS), this text covers Potency for nine molecules.

Inconclusive results are not listed. Calls of active or inactive are those of the source. The call rests on the fitted dose curve; in most records, active means well fitted inhibition curve with a large enough effect; inconclusive means small, poorly fitted or top-dose-only effect; inactive means flat fitted curve, though single readings scatter.

Holding throughout (experiment): qHTS profiling for inhibitors of Plasmodium falciparum proliferation (AID 504749); further: nearly all actives have a fitted effect of over 60% in size
Common to all, as to conditions: P. falciparum in erythrocytes, SYBR Green DNA, 72 h; series mostly up to 28.7 µM
(Quantitative high-throughput screening tests each substance at several concentrations.)

One assay relates to CP238. The method, boiled down:
(§1)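 In a 72 h erythrocytic culture (37 C, humidified, 5% CO2) at 2.5% hematocrit and 0.3% starting parasitemia, compounds were tested; SYBR Green I in detergent lysis buffer stained parasite DNA overnight.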

Another assay deals with CP247. The method, boiled down: as §1
The test system of the next assay is CP250. The method, boiled down: as §1
A further assay concerns CP252. The method, boiled down: as §1
Another assay has as its system CP256. The method, boiled down:
as §1

The subject of another assay is CP260. The method, boiled down: as §1
The subject of the next assay is CP262. The method, boiled down: as §1
Another assay relates to CP265. The method, boiled down:
as §1

A further assay deals with CP266. The method, boiled down:
as §1

The next assay relates to CP269. In outline:
as §1

For a further assay, the system named is CP286. In outline:
as §1

A further assay has as its system CP291. In outline:
as §1

The test system of a further assay is CP297. In outline: as §1
For a further assay, the system named is CP315. In outline:
as §1

The subject of another assay is CP325. The method, boiled down: as §1
For a further assay, the system named is CP329. In outline:
as §1

The test system of a further assay is CP335. The method, boiled down:
as §1

The next assay has as its system DIV14. In outline: as §1
The next assay deals with CP268. In outline: as §1
The next assay deals with CP305. In outline:
as §1
Potency means the concentration at half of the fitted maximal effect.

With `COc1c(N2C[C@@H]3CCCN[C@H]3C2)c(F)cc2c(=O)c(C(=O)O)cn(C3CC3)c12`, the Potency result in the assay with CP238, in the assay with CP247, with CP250, with CP252, with CP256 and in the assay on CP260 was “inactive” throughout. Further, the Potency entry in the assay on CP262, in the assay on CP265, in the assay with CP266, in the assay on CP269, with CP286 and in the assay with CP291 was “inactive” each time. Further, the Potency result in the assay on CP297, in the assay on CP315, in the assay with CP325, in the assay on CP329, in the assay on CP335 and with DIV14 was “inactive” each time.
On to `CC1(C)O[C@@H]2C[C@@H]3[C@H]4C[C@@H](F)C5=CC(=O)C=C[C@]5(C)[C@@]4(F)[C@@H](O)C[C@]3(C)[C@]2(C(=O)CO)O1`, for which the Potency entry with CP238, with CP247, in the assay on CP250, with CP252, in the assay on CP256 and in the assay on CP260 was “inactive” throughout. In addition, the Potency result with CP262, in the assay on CP265, in the assay on CP286 and in the assay with CP335 was “inactive” throughout.
Regarding `COC(=O)C[C@](O)(CCCC(C)(C)O)C(=O)O[C@@H]1C(OC)=C[C@]23CCCN2CCc2cc4c(cc2[C@H]13)OCO4`, the Potency in the assay on CP238 was 28.2 nM (active); in the assay with CP247 it was 17.8 nM (active); in the assay with CP250 it was 28.2 nM (active); with CP252, 31.6 nM (active); in the assay with CP256, 31.6 nM (active); with CP260, 28.2 nM (active). Also, the Potency with CP262 is 33.8 nM (active); in the assay on CP265 it was 31.6 nM (active); with CP268 it was 37.9 nM (active); with CP269 it was 33.8 nM (active); in the assay on CP286, 28.2 nM (active); with CP291 it was 33.8 nM (active). Further, the Potency was 16.9 nM (active) with CP297; 33.8 nM (active) in the assay on CP305; 23.9 nM (active) in the assay with CP315; 33.8 nM (active) in the assay on CP325; 21.3 nM (active) with CP335; 26.9 nM (active) with DIV14.
Take `COc1cc(C(=O)NS(=O)(=O)c2ccccc2C)ccc1Cc1cn(C)c2ccc(NC(=O)OC3CCCC3)cc12`: the Potency entry in the assay with CP238, in the assay on CP250, in the assay on CP252, in the assay with CP256, in the assay on CP260 and with CP262 was “inactive” in each case. In addition, the Potency entry with CP265, with CP266, in the assay on CP268, in the assay with CP286, in the assay on CP291 and in the assay on CP305 was “inactive” in each case. Also, the Potency entry with CP325 and in the assay on CP329 was “inactive” throughout.
Turning to `O=c1[nH]c(=O)n(C2CCCO2)cc1F` (stereo not drawn), the Potency entry in the assay with CP238, with CP247, in the assay on CP250, in the assay on CP252, in the assay on CP256 and with CP260 was “inactive” in each case. Also, the Potency result in the assay on CP262, with CP265, in the assay with CP266, in the assay with CP268, in the assay on CP269 and in the assay with CP286 was “inactive” throughout. Also, the Potency entry in the assay with CP291, in the assay with CP297, in the assay on CP305, with CP315, in the assay with CP325 and in the assay with CP329 was “inactive” in each case. For the same molecule, the Potency result in the assay on CP335 and in the assay with DIV14 was “inactive” throughout.
Consider `CC=CC1=C(C(=O)O)N2C(=O)[C@H](NC(=O)[C@H](N)c3ccc(O)cc3)[C@@H]2SC1`, for which the Potency result in the assay with CP238, in the assay with CP247, in the assay with CP250, with CP252, in the assay on CP256 and in the assay on CP260 was “inactive” throughout. The Potency result with CP262, in the assay on CP265, with CP266, in the assay with CP268, with CP269 and in the assay with CP286 was “inactive” in each case. Also, the Potency entry in the assay on CP291, in the assay on CP297, in the assay with CP305, in the assay on CP315, with CP325 and in the assay with CP329 was “inactive” throughout. Besides, the Potency result in the assay on CP335 and with DIV14 was “inactive” throughout.
As for `Nc1ccn([C@@H]2CS[C@H](CO)O2)c(=O)n1`, the Potency result in the assay with CP238, in the assay on CP247, with CP250, with CP252, with CP256 and with CP260 was “inactive” throughout. In addition, the Potency entry in the assay with CP262, in the assay with CP265, in the assay with CP266, with CP268, in the assay on CP269 and in the assay on CP286 was “inactive” throughout. Moreover, the Potency entry in the assay on CP291, in the assay with CP297, in the assay on CP305, in the assay on CP315, in the assay with CP325 and in the assay with CP329 was “inactive” each time. The Potency entry in the assay on CP335 and in the assay on DIV14 was “inactive” each time.
For the molecule `CC(C)(C)NC(=O)[C@H]1CN(Cc2cccnc2)CCN1C[C@@H](O)C[C@@H](Cc1ccccc1)C(=O)N[C@H]1c2ccccc2C[C@H]1O`, the Potency with CP247 is 11200 nM (active); in the assay on CP252 it was 12600 nM (active); in the assay with CP269, 13500 nM (active); in the assay on CP291, 15100 nM (active); in the assay on CP305, 13500 nM (active); with CP335, 12000 nM (active). For the same molecule, the Potency in the assay on DIV14 is 13500 nM (active). Also, the Potency result in the assay on CP262 was “inactive”.
Turning to `O=C(O)CO.[NH2-].[NH2-].[Pt+2]`, the Potency result with CP238, in the assay on CP247, in the assay on CP250, in the assay on CP252, with CP256 and in the assay with CP260 was “inactive” each time. Further, the Potency entry in the assay on CP262, with CP265, in the assay on CP266, with CP268, in the assay with CP269 and in the assay on CP286 was “inactive” in each case. For the same molecule, the Potency result in the assay on CP291, in the assay with CP297, in the assay with CP305, with CP315, in the assay with CP325 and with CP329 was “inactive” throughout. The Potency result in the assay on CP335 and in the assay on DIV14 was “inactive” throughout.
